The source of these data is ChEMBL document CHEMBL1961873, “Compounds: GSK PKIS; Assays: Nanosyn kinase panel” (2012).

Test [1] has as its target High affinity nerve growth factor receptor (Homo sapiens) (UniProt P04629). The conditions noted are these: at 1 µM.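 Note: each value is the mean percent inhibition of TRKA.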
Test [2] has as its target BDNF/NT-3 growth factors receptor (Homo sapiens) (UniProt Q16620). The settings on record: at 0.1 µM.
The target is the same in test [3]. The settings on record: at 1 µM.
For test [4], the target named is NT-3 growth factor receptor (Homo sapiens) (UniProt Q16288). The settings on record: at 0.1 µM.
Chain of NT-3 growth factor receptor (Homo sapiens) (Q16288 32-839 limits assumed): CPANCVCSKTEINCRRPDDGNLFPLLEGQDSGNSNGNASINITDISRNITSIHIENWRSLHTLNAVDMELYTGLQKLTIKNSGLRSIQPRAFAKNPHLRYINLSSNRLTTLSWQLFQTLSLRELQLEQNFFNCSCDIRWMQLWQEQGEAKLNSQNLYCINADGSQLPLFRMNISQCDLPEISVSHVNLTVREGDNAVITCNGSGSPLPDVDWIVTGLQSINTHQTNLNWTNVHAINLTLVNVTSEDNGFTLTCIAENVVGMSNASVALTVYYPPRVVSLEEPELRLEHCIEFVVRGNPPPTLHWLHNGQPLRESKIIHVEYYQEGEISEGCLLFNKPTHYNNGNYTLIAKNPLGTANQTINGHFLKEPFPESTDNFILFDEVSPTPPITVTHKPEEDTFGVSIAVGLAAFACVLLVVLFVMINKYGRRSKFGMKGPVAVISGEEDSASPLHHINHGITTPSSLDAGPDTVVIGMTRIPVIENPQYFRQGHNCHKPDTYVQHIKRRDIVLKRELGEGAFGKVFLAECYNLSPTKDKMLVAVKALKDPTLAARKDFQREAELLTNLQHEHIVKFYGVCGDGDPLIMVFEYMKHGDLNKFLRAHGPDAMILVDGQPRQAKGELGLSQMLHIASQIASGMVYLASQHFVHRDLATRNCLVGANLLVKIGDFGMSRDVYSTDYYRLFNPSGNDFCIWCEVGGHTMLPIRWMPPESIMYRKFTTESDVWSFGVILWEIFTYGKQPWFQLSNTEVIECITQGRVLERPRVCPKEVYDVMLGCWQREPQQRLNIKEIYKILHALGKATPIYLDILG
The target is the same in test [5]. The settings on record: at 1 µM.
Test [6] concerns the target T1, Tyrosine-protein kinase TXK (Homo sapiens) (UniProt P42681).
T1 sequence (whole entry): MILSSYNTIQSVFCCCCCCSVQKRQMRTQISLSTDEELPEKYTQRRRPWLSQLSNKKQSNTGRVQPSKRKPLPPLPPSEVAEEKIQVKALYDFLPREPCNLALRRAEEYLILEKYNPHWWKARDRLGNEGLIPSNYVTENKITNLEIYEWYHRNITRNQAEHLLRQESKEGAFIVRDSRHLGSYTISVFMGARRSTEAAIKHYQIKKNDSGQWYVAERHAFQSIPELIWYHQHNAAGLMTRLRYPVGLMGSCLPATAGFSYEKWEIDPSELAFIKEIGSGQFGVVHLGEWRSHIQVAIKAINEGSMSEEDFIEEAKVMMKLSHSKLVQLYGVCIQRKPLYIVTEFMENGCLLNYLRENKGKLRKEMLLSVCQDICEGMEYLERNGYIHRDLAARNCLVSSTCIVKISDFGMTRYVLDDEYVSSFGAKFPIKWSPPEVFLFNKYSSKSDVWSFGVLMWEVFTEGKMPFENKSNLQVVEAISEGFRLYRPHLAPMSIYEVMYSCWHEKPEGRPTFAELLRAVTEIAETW
The conditions noted are these: at 0.1 µM.

For test [7], the target named is T1, Tyrosine-protein kinase TXK (Homo sapiens). The settings on record: at 1 µM.
Test [8] concerns the target Non-receptor tyrosine-protein kinase TYK2 (Homo sapiens) (UniProt P29597). The conditions noted are these: at 0.1 µM.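 Note: each value is a mean of the inhibition readings.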
Test [9] has as its target T2, Dual specificity protein kinase TTK (Homo sapiens) (UniProt P33981).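 Note: reported figures are mean TTK inhibition at 1 µM.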
T2 sequence (whole entry): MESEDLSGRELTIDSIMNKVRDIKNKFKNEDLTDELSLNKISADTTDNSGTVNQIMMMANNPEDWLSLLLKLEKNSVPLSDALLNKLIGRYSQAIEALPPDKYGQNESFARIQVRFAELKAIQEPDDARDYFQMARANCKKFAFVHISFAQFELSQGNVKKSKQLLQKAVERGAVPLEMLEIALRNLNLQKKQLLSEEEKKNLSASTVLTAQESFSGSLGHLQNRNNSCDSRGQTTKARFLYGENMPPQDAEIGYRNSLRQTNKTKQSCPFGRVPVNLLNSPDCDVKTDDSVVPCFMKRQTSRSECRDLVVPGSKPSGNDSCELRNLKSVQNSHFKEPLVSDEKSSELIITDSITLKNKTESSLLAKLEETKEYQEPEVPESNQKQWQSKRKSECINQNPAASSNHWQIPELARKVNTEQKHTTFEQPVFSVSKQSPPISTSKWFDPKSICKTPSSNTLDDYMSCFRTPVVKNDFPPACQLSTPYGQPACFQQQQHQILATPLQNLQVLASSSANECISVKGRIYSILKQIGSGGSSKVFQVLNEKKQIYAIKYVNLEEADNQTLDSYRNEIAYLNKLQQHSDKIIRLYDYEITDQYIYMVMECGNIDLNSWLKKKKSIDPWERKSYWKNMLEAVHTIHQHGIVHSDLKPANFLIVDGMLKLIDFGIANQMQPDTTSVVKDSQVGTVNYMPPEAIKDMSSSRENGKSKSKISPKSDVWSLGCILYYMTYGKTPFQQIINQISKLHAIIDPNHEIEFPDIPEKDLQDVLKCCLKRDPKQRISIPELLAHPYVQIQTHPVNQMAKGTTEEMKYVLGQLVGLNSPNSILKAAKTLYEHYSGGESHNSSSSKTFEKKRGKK
The conditions noted are these: at 1 µM.

For test [10], the target named is T3, Aurora kinase A (Homo sapiens) (UniProt O14965).
T3 sequence (whole entry): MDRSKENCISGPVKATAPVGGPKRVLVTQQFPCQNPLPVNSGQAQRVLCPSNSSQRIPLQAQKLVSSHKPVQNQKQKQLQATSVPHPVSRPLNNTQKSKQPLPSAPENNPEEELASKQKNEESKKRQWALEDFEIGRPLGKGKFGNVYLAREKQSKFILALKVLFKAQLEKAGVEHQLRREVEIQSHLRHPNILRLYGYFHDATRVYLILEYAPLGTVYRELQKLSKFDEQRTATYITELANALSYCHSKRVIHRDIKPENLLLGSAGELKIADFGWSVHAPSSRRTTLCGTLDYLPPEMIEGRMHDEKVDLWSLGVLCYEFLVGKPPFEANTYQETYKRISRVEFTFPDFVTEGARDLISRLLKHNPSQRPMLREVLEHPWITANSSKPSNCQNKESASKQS
The conditions noted are these: at 0.1 µM.

Test [11] deals with T3, Aurora kinase A (Homo sapiens). The conditions noted are these: at 1 µM.
The target of test [12] is Aurora kinase B (Homo sapiens) (UniProt Q96GD4). The conditions noted are these: at 0.1 µM.
Chain of Aurora kinase B (Homo sapiens) (Q96GD4 whole entry): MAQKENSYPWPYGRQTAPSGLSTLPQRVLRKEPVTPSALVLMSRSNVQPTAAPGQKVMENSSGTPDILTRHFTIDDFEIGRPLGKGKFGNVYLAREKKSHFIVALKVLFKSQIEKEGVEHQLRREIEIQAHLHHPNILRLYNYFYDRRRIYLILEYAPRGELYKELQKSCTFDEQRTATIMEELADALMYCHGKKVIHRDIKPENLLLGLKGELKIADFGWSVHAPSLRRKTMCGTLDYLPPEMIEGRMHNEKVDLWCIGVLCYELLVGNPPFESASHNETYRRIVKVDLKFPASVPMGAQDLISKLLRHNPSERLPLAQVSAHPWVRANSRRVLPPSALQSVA
Test [13] shares this target. The settings on record: at 1 µM.
In test [14] the target is T4, Aurora kinase C (Homo sapiens) (UniProt Q9UQB9).
T4 sequence (whole entry): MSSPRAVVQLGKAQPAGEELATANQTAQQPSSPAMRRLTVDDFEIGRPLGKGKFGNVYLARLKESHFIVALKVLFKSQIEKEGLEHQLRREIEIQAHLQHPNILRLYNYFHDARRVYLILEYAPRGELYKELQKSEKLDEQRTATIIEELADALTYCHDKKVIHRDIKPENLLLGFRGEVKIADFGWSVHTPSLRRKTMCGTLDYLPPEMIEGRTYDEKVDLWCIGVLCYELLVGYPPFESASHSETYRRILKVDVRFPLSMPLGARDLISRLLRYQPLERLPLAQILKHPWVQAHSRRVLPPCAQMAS
The settings on record: at 0.1 µM.

Test [15] has as its target T4, Aurora kinase C (Homo sapiens). The conditions noted are these: at 1 µM.
The target of test [16] is Serine/threonine-protein kinase 10 (Homo sapiens) (UniProt O94804). The settings on record: at 0.1 µM.
Chain of Serine/threonine-protein kinase 10 (Homo sapiens) (O94804 whole entry, looked up): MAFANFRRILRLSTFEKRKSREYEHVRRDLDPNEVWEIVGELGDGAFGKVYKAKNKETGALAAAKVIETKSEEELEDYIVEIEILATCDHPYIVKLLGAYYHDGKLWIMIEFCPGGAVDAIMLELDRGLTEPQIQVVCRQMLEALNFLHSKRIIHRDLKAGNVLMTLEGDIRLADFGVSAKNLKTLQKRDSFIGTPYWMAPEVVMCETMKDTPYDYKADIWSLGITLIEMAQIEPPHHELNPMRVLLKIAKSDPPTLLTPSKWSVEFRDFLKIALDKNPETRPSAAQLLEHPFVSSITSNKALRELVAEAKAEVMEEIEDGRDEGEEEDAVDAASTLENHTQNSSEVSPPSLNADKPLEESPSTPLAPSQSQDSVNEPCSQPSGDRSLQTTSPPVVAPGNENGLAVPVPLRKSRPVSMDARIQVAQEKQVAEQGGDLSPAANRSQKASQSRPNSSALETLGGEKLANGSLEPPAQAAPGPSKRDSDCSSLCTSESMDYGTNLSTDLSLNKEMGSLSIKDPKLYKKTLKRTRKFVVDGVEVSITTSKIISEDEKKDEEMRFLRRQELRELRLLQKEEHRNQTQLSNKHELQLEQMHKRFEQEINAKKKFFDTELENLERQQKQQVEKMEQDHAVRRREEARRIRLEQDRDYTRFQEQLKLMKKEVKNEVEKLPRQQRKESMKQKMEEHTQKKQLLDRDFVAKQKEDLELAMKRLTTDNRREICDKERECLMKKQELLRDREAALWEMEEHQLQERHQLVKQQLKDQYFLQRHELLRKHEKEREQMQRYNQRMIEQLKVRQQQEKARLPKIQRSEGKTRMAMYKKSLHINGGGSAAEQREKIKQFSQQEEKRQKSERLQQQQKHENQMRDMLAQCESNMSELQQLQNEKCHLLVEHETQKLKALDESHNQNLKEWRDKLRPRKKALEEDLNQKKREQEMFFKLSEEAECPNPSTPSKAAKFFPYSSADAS
Test [17] shares this target. The conditions noted are these: at 1 µM.
Test [18] has as its target T5, Mitogen-activated protein kinase kinase kinase kinase 2 (Homo sapiens) (UniProt Q12851).
T5 sequence (whole entry): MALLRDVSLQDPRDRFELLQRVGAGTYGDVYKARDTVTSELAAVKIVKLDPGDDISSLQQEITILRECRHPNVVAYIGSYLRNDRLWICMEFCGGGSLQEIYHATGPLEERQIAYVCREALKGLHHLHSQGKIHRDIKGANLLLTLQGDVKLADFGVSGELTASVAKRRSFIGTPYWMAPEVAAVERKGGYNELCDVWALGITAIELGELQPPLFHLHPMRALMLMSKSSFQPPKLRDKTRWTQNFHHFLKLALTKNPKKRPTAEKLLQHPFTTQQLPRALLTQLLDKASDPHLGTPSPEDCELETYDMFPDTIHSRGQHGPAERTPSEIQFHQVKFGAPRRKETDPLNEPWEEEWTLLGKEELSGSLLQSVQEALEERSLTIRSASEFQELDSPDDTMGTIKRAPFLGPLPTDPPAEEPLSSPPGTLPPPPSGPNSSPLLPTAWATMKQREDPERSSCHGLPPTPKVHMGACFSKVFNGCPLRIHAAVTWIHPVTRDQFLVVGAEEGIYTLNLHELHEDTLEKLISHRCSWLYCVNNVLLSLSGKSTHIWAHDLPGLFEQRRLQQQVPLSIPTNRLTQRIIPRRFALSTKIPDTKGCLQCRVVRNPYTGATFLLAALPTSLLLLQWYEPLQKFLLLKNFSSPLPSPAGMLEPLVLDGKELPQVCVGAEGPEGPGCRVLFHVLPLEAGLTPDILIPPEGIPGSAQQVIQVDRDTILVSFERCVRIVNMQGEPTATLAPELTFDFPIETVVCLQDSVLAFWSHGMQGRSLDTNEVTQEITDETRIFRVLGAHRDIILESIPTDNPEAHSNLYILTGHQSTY
The settings on record: at 0.1 µM.

For test [19], the target named is T5, Mitogen-activated protein kinase kinase kinase kinase 2 (Homo sapiens). The settings on record: at 1 µM.
Test [20] deals with Mitogen-activated protein kinase kinase kinase kinase 4 (Homo sapiens) (UniProt O95819). The conditions noted are these: at 0.1 µM.
Chain of Mitogen-activated protein kinase kinase kinase kinase 4 (Homo sapiens) (O95819 2-1239 limits assumed): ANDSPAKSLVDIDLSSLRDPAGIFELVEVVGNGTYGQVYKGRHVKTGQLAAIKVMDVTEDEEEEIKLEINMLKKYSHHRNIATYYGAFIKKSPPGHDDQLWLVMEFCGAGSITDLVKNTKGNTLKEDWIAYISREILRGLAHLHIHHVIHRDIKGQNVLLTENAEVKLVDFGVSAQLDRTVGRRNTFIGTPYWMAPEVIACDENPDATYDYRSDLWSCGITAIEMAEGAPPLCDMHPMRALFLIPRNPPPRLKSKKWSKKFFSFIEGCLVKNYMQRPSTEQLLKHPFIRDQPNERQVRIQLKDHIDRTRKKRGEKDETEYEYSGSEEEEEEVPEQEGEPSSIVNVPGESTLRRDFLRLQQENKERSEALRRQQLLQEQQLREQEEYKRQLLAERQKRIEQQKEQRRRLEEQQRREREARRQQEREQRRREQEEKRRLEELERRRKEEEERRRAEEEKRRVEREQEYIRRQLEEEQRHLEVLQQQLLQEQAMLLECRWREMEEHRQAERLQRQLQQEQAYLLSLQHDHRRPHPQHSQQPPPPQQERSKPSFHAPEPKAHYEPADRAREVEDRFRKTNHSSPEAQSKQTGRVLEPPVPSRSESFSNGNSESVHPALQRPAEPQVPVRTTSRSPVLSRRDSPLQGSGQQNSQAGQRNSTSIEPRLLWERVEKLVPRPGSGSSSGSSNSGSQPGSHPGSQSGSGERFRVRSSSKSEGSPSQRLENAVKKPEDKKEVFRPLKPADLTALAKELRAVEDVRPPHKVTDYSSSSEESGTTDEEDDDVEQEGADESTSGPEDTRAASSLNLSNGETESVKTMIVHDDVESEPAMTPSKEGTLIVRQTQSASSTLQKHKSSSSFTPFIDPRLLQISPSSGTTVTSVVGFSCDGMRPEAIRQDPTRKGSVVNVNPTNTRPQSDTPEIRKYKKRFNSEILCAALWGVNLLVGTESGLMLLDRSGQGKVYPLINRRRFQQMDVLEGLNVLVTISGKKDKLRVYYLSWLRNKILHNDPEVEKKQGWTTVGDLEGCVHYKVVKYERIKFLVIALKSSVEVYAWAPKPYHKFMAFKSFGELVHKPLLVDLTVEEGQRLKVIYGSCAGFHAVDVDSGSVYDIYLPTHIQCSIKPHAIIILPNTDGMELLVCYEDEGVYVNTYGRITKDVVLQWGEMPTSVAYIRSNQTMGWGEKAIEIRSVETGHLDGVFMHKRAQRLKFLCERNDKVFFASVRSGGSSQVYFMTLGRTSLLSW

Chain of High affinity nerve growth factor receptor (Homo sapiens) (P04629 33-796 limits assumed): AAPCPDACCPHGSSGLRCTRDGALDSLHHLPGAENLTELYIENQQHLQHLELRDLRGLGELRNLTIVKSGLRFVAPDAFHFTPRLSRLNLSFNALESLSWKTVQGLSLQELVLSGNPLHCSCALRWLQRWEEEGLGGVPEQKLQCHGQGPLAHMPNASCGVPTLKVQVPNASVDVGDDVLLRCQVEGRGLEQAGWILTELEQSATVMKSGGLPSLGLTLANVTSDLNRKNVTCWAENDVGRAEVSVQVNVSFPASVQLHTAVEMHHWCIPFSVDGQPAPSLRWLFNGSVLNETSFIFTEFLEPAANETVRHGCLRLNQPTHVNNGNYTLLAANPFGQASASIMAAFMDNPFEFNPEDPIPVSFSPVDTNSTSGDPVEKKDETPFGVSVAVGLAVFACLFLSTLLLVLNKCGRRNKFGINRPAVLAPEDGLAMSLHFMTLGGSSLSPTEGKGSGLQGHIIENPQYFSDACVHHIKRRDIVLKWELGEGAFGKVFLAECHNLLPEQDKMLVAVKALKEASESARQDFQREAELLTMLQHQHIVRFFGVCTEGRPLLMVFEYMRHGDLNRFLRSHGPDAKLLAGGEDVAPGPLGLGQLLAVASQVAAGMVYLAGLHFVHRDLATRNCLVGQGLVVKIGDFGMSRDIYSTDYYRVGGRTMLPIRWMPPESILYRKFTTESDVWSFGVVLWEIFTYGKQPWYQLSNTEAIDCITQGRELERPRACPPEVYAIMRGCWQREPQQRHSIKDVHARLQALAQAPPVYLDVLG
Chain of BDNF/NT-3 growth factors receptor (Homo sapiens) (Q16620 32-822 limits assumed): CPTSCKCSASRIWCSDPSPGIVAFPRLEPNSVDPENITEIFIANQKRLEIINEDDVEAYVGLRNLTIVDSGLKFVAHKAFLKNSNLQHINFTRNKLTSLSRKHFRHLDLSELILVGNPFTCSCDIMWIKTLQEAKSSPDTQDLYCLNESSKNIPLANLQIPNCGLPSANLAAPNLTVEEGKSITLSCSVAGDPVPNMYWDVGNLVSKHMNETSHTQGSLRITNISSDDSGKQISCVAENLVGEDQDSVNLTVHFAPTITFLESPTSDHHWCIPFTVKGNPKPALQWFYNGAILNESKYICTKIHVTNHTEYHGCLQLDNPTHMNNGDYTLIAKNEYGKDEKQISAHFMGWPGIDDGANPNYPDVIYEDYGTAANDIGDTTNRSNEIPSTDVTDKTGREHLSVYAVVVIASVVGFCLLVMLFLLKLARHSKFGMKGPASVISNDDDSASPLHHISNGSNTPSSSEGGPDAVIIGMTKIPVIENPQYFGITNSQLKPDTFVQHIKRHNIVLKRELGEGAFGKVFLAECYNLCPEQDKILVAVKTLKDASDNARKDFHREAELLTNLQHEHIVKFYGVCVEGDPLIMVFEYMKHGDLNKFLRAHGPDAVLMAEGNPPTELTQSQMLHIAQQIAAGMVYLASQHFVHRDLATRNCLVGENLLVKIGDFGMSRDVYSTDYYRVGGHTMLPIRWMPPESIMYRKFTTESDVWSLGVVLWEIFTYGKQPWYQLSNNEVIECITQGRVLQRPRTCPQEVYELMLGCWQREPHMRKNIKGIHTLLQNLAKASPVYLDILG

For orientation: inhibition means the change of the read-out against control, counted positive when it falls. On to `COc1ccc2ncn(-c3cc(O[C@H](C)c4ccccc4C(F)(F)F)c(C(N)=O)s3)c2c1`, for which the inhibition in test [1] is 2.53%; in test [2] it was -0.31%; in test [3], 4.65%; in test [4] it was 0.4%; in test [5], 5.65%; in test [6] it was 1.46%. Besides, the inhibition was 2.56% in [7]; 0.28% in test [8]; 5.58% in test [9]; -0.03% in test [10]; 5.59% in test [11]; 1.15% in test [12]. Also, the inhibition is 7.77% in test [13]; -1.97% in test [14]; -0.3% in test [15]; 35.2% in [16]; 80.7% in [17]; 0.64% in test [18]. Further, the inhibition in test [19] was found to be 4.67%; in test [20] it was 0.55%.
In the case of `COc1cccc(Nc2nccc(-c3cnn4ncccc34)n2)c1`, the inhibition came to 17.4% in test [1]; 6.68% in test [2]; 34.1% in test [3]; 7.22% in test [4]; 37.6% in test [5]; 2.32% in test [6]. The inhibition in [7] is 15.5%; in test [8], -4.06%; in test [9], 22.8%; in test [10] it was 11.9%; in test [11] it was 86.4%; in test [12], 26.7%. Moreover, the inhibition in test [13] amounted to 72.3%; in test [14] it was 33.2%; in [15] it was 97.3%; in test [16], 4.01%; in [17], 17.4%; in [18], 17.1%. In addition, the inhibition in [19] was 60.1%; in test [20] it was 14.8%.
Take `N#Cc1ccc2c(-c3ccnc(NC4CC4)n3)c(-c3ccc(F)cc3)nn2c1`: the inhibition is -2.02% in [1]; 0.12% in test [2]; 0.68% in test [3]; -1.35% in test [4]; -1.48% in [5]; 0.94% in [6]. The inhibition in test [7] is 12.3%; in test [8] it was 0.53%; in test [9], 3.53%; in test [10], 0.84%; in test [11], 0.56%; in test [12], 0.7%. The inhibition is -0.38% in test [13]; 0.81% in [14]; 5.38% in test [15]; 2.63% in test [16]; 4.13% in [17]; 0.19% in [18]. Further, the inhibition was 2.06% in test [19] and 5.83% in [20].
`CCS(=O)(=O)c1ccc(OC)c(Nc2ncc(-c3cccc(F)c3)o2)c1`: the inhibition amounted to 42.8% in test [1]; 10% in test [2]; 47.2% in [3]; 12% in test [4]; 48.1% in test [5]; 17.2% in test [6]. The inhibition in test [7] was 56%; in test [8] it was -0.94%; in test [9], 8.85%; in [10] it was 7.01%; in test [11], 26.8%; in test [12], 4.7%. Further, the inhibition came to 3.78% in test [13]; 0.03% in test [14]; 5.54% in [15]; 12% in test [16]; 24.3% in test [17]; 1.31% in test [18]. Also, the figures for the inhibition in [19] and in test [20] were 8.13% and 6.47%, respectively.
Take `CC1=C(C(=O)Nc2ccc3[nH]nc(C)c3c2)C(c2ccc(C(F)(F)F)cc2)CC(=O)N1` (stereo not given): the inhibition in test [1] was determined as 3.25%; in test [2] it was 1%; in [3], 3.58%; in test [4], 2.43%; in [5] it was 6.4%; in [6], 3.55%. For the same compound, the inhibition is 6.06% in test [7]; 0.25% in [8]; -0.26% in test [9]; 17.9% in test [10]; 88.3% in test [11]; 7.45% in test [12]. Moreover, the inhibition in test [13] was 45.7%; in test [14] it was 7.71%; in [15], 78.2%; in [16], 2.01%; in test [17], 4.46%; in test [18], 0.76%. Also, the inhibition in [19] was determined as 3.74%; in test [20], 4.23%.
As for `O=C(Nc1n[nH]c2nnc(-c3cccnc3)cc12)C1CC1`, the inhibition in test [1] was -0.64%; in test [2], -0.74%; in [3] it was 0.57%; in test [4], -0.44%; in [5], -0.22%; in test [6], 0.3%. The inhibition in test [7] was 2.21%; in test [8], 1.8%; in [9], 2.14%; in test [10], 0.85%; in [11] it was 0.07%; in test [12], 0.12%. Further, the inhibition in test [13] was 3.67%; in test [14], -1.84%; in test [15], 3.75%; in [16], -0.21%; in test [17] it was 0.78%; in test [18] it was 0.63%. Further, the inhibition in test [19] was determined as 1.06%; in [20], 3.78%.
